This is a sample that favours compounds with a hit; in the whole collection about 7.2% have one here.
Bfl-1 A1 inh = inhibitors of the anti-apoptotic protein A1, read as caspase activation; hit rate 0.066% among 330,000; caspase activation, % (test concentration not listed); AID 2462; MEF A1-2A-BIM cells, Caspase-Glo 3/7 luminescence, 3 h; percent of clofoctol response, vehicle zero;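 active = over half of replicate activation scores above 10%, or exactly half above 10 with the replicate mean above 10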
Efflux pump mplx = antifungal efflux pump inhibition, Nile Red retention. S. cerevisiae Candida pump triplex. inhibition, % at 10 µM. hit rate 0.44% among 330,000;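 active = plate passing quality check with inhibition over a set limit, or well fluorescence over plate mean plus 4 SD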;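 also: Nile Red retained in pooled yeast measured as flow cytometry median fluorescence; 0% = buffer negative control and 100% = Enniatin B positive control; higher means more Nile Red kept so more efflux inhibition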
VLA-4 inh = inhibition in a human VLA-4 binding assay; VLA-4 expressing cells, ligand binding flow cytometry; inhibition, % (about 7 µM as worked out from the volumes in the protocol); hit rate 0.2% among 330,000; AID 2557; in the data active = inhibition above about 50%
Mot1-301 SUMO = inhibitors of SUMOylation pathway: yeast Mot1-301 growth rescue. S. cerevisiae Mot1-301 growth rescue, ATP luminescence, 38.5C; percent above DMSO median, 100 means doubled. growth rescue, % at 18.8 µM. hit rate 1% among 320,000;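 active = every valid replicate shows activation above 250% relative to neutral control wells; inactive = the rest, any valid replicate at or below 250%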;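 also: OY570 slx delta 5 strain wells were the positive control but not used for scaling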
ALR inh = human ALR oxidase inhibition via reduced H2O2 | P55789 | purified ALR, DTT oxidation, H2O2 HRP-luminol luminescence | inhibition, % (test concentration not listed) | hit rate 3.8% among 290,000;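 active = mean replicate inhibition above about 79%, with every replicate also reaching it, limit read from the data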
Target sequence (P55789 whole entry, looked up): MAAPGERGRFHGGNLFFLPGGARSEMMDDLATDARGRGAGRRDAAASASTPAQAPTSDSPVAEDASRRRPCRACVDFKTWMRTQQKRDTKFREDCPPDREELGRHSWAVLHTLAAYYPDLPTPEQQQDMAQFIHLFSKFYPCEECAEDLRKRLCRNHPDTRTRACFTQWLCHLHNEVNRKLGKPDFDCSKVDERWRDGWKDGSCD
AHR activator = human AHR activation | AHR-responsive luciferase reporter cells, luminescence | hit rate 2.5% among 320,000 | activation, % at 5 µM; in the data active = activation above about 47%;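 also: 0% = vehicle wells and 100% = reference agonist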
Yeast cmpd fluor = compound fluorescence in yeast efflux pump counter-screen; S. cerevisiae AD/pABC3, flow cytometry; shares compounds with Efflux pump mplx; fluorescence ratio to DMSO, % at 10 µM; AID 588517; hit rate 4% among 1,700;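 active = fluorescence ratio to DMSO above its plate's cutoff, the plate mean ratio plus 5 SD, cut at about 210% in these data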;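 also: unstained yeast with no Nile Red so the signal is compound autofluorescence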
CaMdr1 efflux inh = Candida Mdr1 efflux pump inhibition | shares compounds with Efflux pump mplx | S. cerevisiae AD/CaMDR1, Nile Red efflux, flow cytometry | inhibition, % at 10 µM | hit rate 1% among 1,700 | AID 588518; in the data active = inhibition above about 26%;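 also: 0% = DMSO vehicle and 100% = reference inhibitor; higher means more Nile Red retained so more efflux inhibition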
Cdr2 pump inh = Candida Cdr2 efflux pump inhibition. shares compounds with Efflux pump mplx. S. cerevisiae AD/CaCDR2, Nile Red retention, flow cytometry. Nile Red retention ratio vs DMSO, % at 10 µM. AID 588520. hit rate 4% among 1,700; in the data active = Nile Red retention ratio vs DMSO above about 190%;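 also: higher ratio means more blocking of Cdr2 efflux of the dye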
CaCdr1 efflux inh = blocks the Candida albicans Cdr1 efflux pump in yeast; inhibition, % at 10 µM; shares compounds with Efflux pump mplx; S. cerevisiae AD/CaCDR1, Nile Red efflux, flow cytometry; hit rate 1% among 1,700;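 active = inhibition above the screen-wide mean plus twice its standard deviation, cut at about 32% in these data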
Numbers without * were called inactive; i = inactive; x = not tested or not shown; + = active, no number.

SMILES | Bfl-1 A1 inh | Efflux pump mplx | VLA-4 inh | Mot1-301 SUMO | ALR inh | AHR activator | Yeast cmpd fluor | CaMdr1 efflux inh | Cdr2 pump inh | CaCdr1 efflux inh
CCOC(=O)c1ccc(CSc2nnc(N)s2)cc1 | -5 | 1.8* | -14 | -22 | -4 | 3 | 103 | 0 | 112 | 0
CC1CCN(C(=O)c2ccc(NS(C)(=O)=O)cc2)CC1 | -1 | 0.6* | 1 | -15 | x | -2 | 99 | 0 | 107 | 0
O=Cc1ccc(OCC(=O)N2CCOCC2)cc1 | 0 | 0 | -1 | 9 | -24 | 2 | x | x | x | x
Cc1ccc(-n2nc(C)c(NC(=O)CCl)c2C)cc1 | 0 | 10* | -6 | 13 | 56 | 8 | 99 | 0 | 104 | 2
COCCN(C(=S)Nc1ccccc1OC)C(C)c1cccs1 (centres undefined) | 1 | 0 | 2 | -10 | -10 | 7 | x | x | x | x
CC(NC(=O)CCSCCC(=O)NC(C)c1ccccc1)c1ccccc1 (centres undefined) | -1 | 1.2* | 9 | -16 | -11 | 1 | 102 | 0 | 98 | 0
COc1ccc(OC)c(C(=O)/C=C/c2cccnc2)c1 | 1 | 0 | 2 | -3 | 1 | 13 | x | x | x | x
Cc1ccc(O)c(C(=O)c2cnc3c(c2)CN(CCC(C)C)C(=O)N3)c1 | 0 | 0.6* | 3 | -5 | 32 | 12 | 107 | 0 | 104 | 0
COc1ccc(NC(=O)C(NC(=O)c2ccc(C)cc2)c2ccccc2)cc1 (centres undefined) | -2 | 0.3* | 3 | -3 | -1 | 3 | 100 | 0 | 112 | 0
O=[N+]([O-])c1ccc(COc2ccc(-c3[nH]ncc3-c3ccc(Cl)cc3)c(O)c2)cc1 | 0 | 18* | -7 | -12 | -12 | 27 | 109 | 0 | 112 | 0
COc1ccc(CN(C(=O)/C=C/c2ccco2)C2CCS(=O)(=O)C2)cc1OC (centres undefined) | -2 | 0 | -8 | -12 | -11 | 1 | x | x | x | x
COCCNC(=O)CS(=O)Cc1nc(-c2ccc(Cl)cc2)oc1C (centres undefined) | 0 | 0 | 2 | -17 | x | 1 | x | x | x | x
Cc1ccc(S(=O)(=O)Nc2ccc(O)c(Sc3ncn[nH]3)c2)cc1 | 1 | 2.0* | 1 | -25 | 99* | 5 | 105 | 0 | 95 | 0
Cc1ccc(CCNC(=O)CCNS(=O)(=O)c2ccc3c(c2)c(=O)n(C)c(=O)n3C)cc1 | 0 | 9.0* | 14 | 8 | 3 | 4 | 100 | 0 | 89 | 0
Cc1onc(-c2c(F)cccc2Cl)c1C(=O)NC(=S)NC1CCS(=O)(=O)C1 (centres undefined) | 0 | 6.5* | 4 | -9 | 18 | 1 | 92 | 0 | 112 | 0
N#CCCn1cc(/C=C(\C#N)c2nc3ccccc3s2)c(-c2ccc(F)cc2)n1 | -1 | 1 | -16 | x | -4 | 12 | 82 | 0 | 100 | 0
c1ccc2c(c1)[nH]c1c(N3CCSCC3)ncnc12 | 0 | 0 | -5 | i | -4 | 42 | x | x | x | x
COC(=O)c1ccccc1NC(=O)c1ccc(-c2cccc(Cl)c2)o1 | 0 | 0 | -4 | -11 | -1 | 2 | x | x | x | x
COc1ccc(S(=O)(=O)N2CCOCC2)cc1NC(=O)COC(=O)CC1CC2CCC1C2 (centres undefined) | 0 | 0.8* | 5 | -16 | -2 | 1 | 105 | 0 | 91 | 0
CCNC(=O)C1CC(=O)N(CCCc2ccccc2)C(=Nc2ccccc2)S1 (centres undefined) | 1 | 0 | 1 | -2 | 0 | 3 | x | x | x | x
CCOc1ncccc1C(=O)Nc1ccccc1C(=O)NCc1ccc2c(c1)OCO2 | 0 | 0 | -13 | -11 | -10 | 4 | x | x | x | x
CN1CCN(C(=O)/C(=C\c2cccs2)NC(=O)c2ccco2)CC1 | 0 | 9.7* | 10 | 8 | -5 | 3 | 102 | 0 | 104 | 0
COc1ccc(S(=O)(=O)Nc2ccc3c(c2)N(C(C)=O)CCC3)cc1OC | 0 | 1.0* | 10 | 86 | -7 | 0 | 106 | 0 | 100 | 0
O=C(Nc1cccc(Cl)c1)N(Cc1nc2ccccc2c(=O)[nH]1)Cc1cccs1 | 0 | 0 | -7 | 4 | -1 | 2 | x | x | x | x
COc1cc(/C=N/n2cnnc2)ccc1OC(=O)c1cccnc1 | 0 | 0 | -13 | -9 | x | 4 | x | x | x | x
SMILES | Bfl-1 A1 inh | Efflux pump mplx | VLA-4 inh | Mot1-301 SUMO | ALR inh | AHR activator | Yeast cmpd fluor | CaMdr1 efflux inh | Cdr2 pump inh | CaCdr1 efflux inh
O=C(NN1C(=O)/C(=C/c2ccc(O)c(O)c2)SC1=S)c1ccccc1 | -1 | 3.4* | i | -26 | 99* | 2 | 116 | 0 | 118 | 0
CN(CC(=O)Nc1ccc(F)cc1)C(=O)CSc1nccn1C | -1 | 0 | 5 | -4 | -4 | -3 | x | x | x | x
CC1(C)Cc2c(sc(NC(=O)COc3ccc(Cl)cc3Cl)c2C(N)=O)C(C)(C)N1 | 1 | 0.6* | 22 | -25 | -3 | 3 | 102 | 0 | 110 | 0
Oc1ccc(Cl)cc1C=Nc1ccc2c3c(cccc13)CC2 | 0 | 4.4* | -4 | -8 | x | 49* | 87 | 0 | 97 | 0
CCc1cc(C(=O)N(CC)CC(=O)Nc2ccc(OC)cc2)sc1C | -1 | 0 | 0 | -23 | x | 2 | x | x | x | x
NC(=O)c1ccc(-c2c(-c3ccccc3)sc3ccccc23)cc1 | 1 | 0 | 2 | -11 | -10 | 1 | x | x | x | x
CC[n+]1c(/C=C/c2ccc(N(C)C)cc2)ccc2ccccc21 | -2 | 11* | i | -19 | 98* | -2 | + | 16 | 121 | 9
COc1ccccc1N1CCN(Cc2cc(=O)c(OCC(=O)NC3CCCC3)co2)CC1 | 0 | 0 | 6 | 1 | 2 | -3 | x | x | x | x
CCCSc1nc(C)c(-c2csc(C(C#N)=C3CCCC3)n2)cc1C#N | 0 | 0.9* | 13 | -14 | -3 | 8 | 108 | 0 | 114 | 0
Cn1cc(CN2CCC(n3nccc3NC(=O)CCOc3ccccc3)CC2)cn1 | 0 | 0 | -108 | -13 | -20 | 2 | x | x | x | x

Compound activity: PubChem, several laboratories
